53 molecules from ChEMBL document CHEMBL3988442, “University of Dundee, Small-Polar-MMV Screening Library” (2021) can be followed below.

This assay has as its system Leishmania donovani. The assay is described as follows: Leishmania intramacrophage assay. The assay is classed as functional, organism-based. More on the design: scale not given: in the data most compounds retested in dose-response had high values.

The whole screen tested about 69,000 compounds, of which about 1,000 (1.4%) showed an effect of 50% or more. Many of the other results were omitted from the sample, so strong results are more common in it than they were.

As for `COc1cc(N2CC[C@H](O)[C@@H]2Cc2cnn(C)c2)ncn1`, the “Percent Effect” value (30 µM, 30.03 µM) worked out at 12.89%. As for `COc1ccccc1C(=O)N1C[C@@H]2CCCCN(CC(N)=O)[C@@H]2C1`, the “Percent Effect” value (30.3 µM, […]) was -33.88%. Take `O=C(Nc1ccccn1)N(CCO)Cc1ccccc1Br`: the “Percent Effect” value (30 µM) stood at 5.548%. Take `CN1CCN(Cc2ccc(-c3ccc4[nH]ccc4c3)nc2)CC1`: the “Percent Effect” value (30.3 µM, […]) is recorded as -38.55%. The same measure, in the same setting: for `CN1CCN(Cc2ccc(-c3ccc(-c4ccn[nH]4)cc3)nc2)CC1` the value was 8.288%; for `CN1CCN(Cc2ccc(-c3ccc(C(N)=O)cc3)nc2)CC1`, 77.28%. Take `CS(=O)(=O)N1CC[C@H]2OCC[C@@]2(C(=O)NCc2ccccn2)C1.O=C(O)C(F)(F)F`: the “Percent Effect” value (30.3 µM, […]) came out at 38.61%.

`CC(C)N1CC2(CCC1=O)CCN(c1ccnc3ccccc13)CC2`: where the note is “30.3 µM, […]”, the “Percent Effect” value is reported as 16.36%. Consider `CC(C)N1CC2(CCCN(c3ccccn3)C2)CCC1=O` (stereo not drawn), for which, where the note is “30.3 µM, […]”, the “Percent Effect” value was found to be 24.82%. For `CC(C)N1CC2(CCCN(c3ccnc4ccccc34)C2)CCC1=O` (stereo not drawn), the “Percent Effect” value (30.3 µM, […]) was found to be 61.79%.

In the case of `CN1CCN(C(=O)c2cccc(S(=O)(=O)NCC3(C)COC3)c2)CC1`, the “Percent Effect” value (30.3 µM, […]) was 33.44%. The same measure, in the same setting: for `COC(=O)COc1cc(NCc2c(C)noc2C)c(Cl)cc1C` the value was 56.06%.

With `COc1cc(Cl)c(NCc2c(C)noc2C)cc1OC`, under “30.3 µM, […]”, the “Percent Effect” value amounted to 14.57%. As to `COc1cc(NCc2c(C)noc2C)c(OC)cc1Cl`, for the setting “30.3 µM, […]”, the “Percent Effect” value amounted to 13.7%. The same measure, in the same setting: the value for `CN1C(=O)COc2cc(NC(=O)CCc3nc4cccnc4[nH]3)ccc21` was 33.08%; that for `CN1C(=O)COc2ccc(NC(=O)CCc3nc4cccnc4[nH]3)cc21` was 53.55%; that for `O=C(CCc1nc2cccnc2[nH]1)Nc1ccc2c(c1)NC(=O)CO2` was 20.44%. Still for that read-out and setting: the value for `O=C(N[C@@H]1CCN(C(=O)c2cc[nH]c2)C[C@H]1O)c1ccccn1` was 4.682%. Consider `CN1CCC(CNC(=O)c2cccc(CN3CCCCCC3)c2)C1` (stereo not drawn), for which the “Percent Effect” value (30.3 µM, […]) is recorded as -20.09%. For the molecule `CCC[C@H]1CN(S(C)(=O)=O)C[C@@H]1NC(=O)CCOCC`, the “Percent Effect” value (30.3 µM, […]) is reported as -29.93%. As for `O=C(Nc1ccccc1)c1n[nH]c(-n2cnnc2)n1`, the “Percent Effect” value (30.3 µM, […]) is 15.16%. Same read-out and setting: the value for `CCc1ccc(NC(=O)c2n[nH]c(-n3cnnc3)n2)cc1` was -23.27%; that for `Cc1ccc(NC(=O)c2n[nH]c(-n3cnnc3)n2)cc1` was 53.89%. On to `O=C(NCC(O)(c1ccco1)C1CC1)c1ccccc1F` (stereo not drawn), for which the “Percent Effect” value (30.3 µM, […]) is recorded as -8.312%. On the same count and under the same terms, for `CCCS(=O)(=O)CCN1CCOC(c2ccsc2)C1` (stereo not drawn) the value was 22.47%.

In the case of `CNS(=O)(=O)CC(=O)N1CCC(c2ccc(F)c(F)c2)CC1`, the “Percent Effect” value (30.3 µM, […]) stood at 9.155%. On to `CC(C)c1nnc2n1CCN(C(=O)c1ccc3c(c1)NC(=O)CO3)C2`, for which the “Percent Effect” value (30.3 µM, […]) was found to be 10.03%.

In the case of `O=C(C1CCC1)N1C[C@@H]2CCN(c3cccnc3)C[C@@H]2C1.O=C(O)C(F)(F)F`, for the setting “30.3 µM, […]”, the “Percent Effect” value was found to be 7.145%.

Take `Fc1cccc(N2C[C@H]3CCN(c4cccnc4)C[C@H]3C2)c1.O=C(O)C(F)(F)F`: under “30 µM, 30.03 µM”, the “Percent Effect” value is 57.72%. In the case of `O=C(O)C(F)(F)F.O=C(c1ccc(F)cc1)N1C[C@@H]2CCN(c3cccnc3)C[C@@H]2C1`, for the setting “30.3 µM, […]”, the “Percent Effect” value is listed as -2.032%. In the case of `CCn1cnnc1C1CCN(C(=O)c2cccc3c2ccn3C)CC1`, under “30 µM, 30.03 µM”, the “Percent Effect” value was 34.62%. `CNC(=O)Cc1ccc(NC(=O)NC2(c3cccc(F)c3)CC2)cc1`: for the setting “30.3 µM, […]”, the “Percent Effect” value is listed as 15.99%. Consider `Cc1ccc(-c2cccc(N3CCC(NC4CCOCC4)CC3)c2)cc1`, for which the “Percent Effect” value (30.3 µM, […]) stood at 88.48%. Still for that read-out and setting: for `O=C(Cc1cccc(O)c1)NC1CCN(c2cccc(Cl)c2)C1` (stereo not drawn) the value was 5.178%. The same measure, in the same setting: the value for `Clc1cccc(-c2cccc(N3CCC(NC4CCOCC4)CC3)c2)c1` was 97.72%. On to `CCc1cccc(N2CCC(NC(=O)C3CCOCC3)CC2)c1`, for which the “Percent Effect” value (30 µM) amounted to 8.469%. With `Cc1nc(-c2cccc(N3CCC(NC4CCOCC4)CC3)c2)cs1`, the “Percent Effect” value (30.3 µM, […]) is 22.64%. On the same count and under the same terms, for `Cc1nnc(-c2cccc(N3CCC(NC4CCSC4)CC3)c2)s1` (stereo not drawn) the value was 17.73%. For `CN(C(=O)Cn1nc(-c2cccs2)ccc1=O)C1CCS(=O)(=O)C1` (stereo not drawn), the “Percent Effect” value (30 µM, 30.03 µM) is listed as -0.2404%. Consider `CCn1nc(C)c2nnn(CC(=O)Nc3ccc(C)c(C)c3)c(=O)c21`, for which the “Percent Effect” value (30.3 µM, […]) is -87.23%. Same read-out and setting: the value for `COCCN1CCOCC12CCN(c1ccc(C#N)cc1)CC2.O=C(O)C(F)(F)F` was 3.251%; that for `O=C(N[C@@H]1C[C@H]2CC[C@@H]1C2)C1(Oc2ccc(Cl)cc2)CCNCC1` was 99.44%.

On to `O=C(N[C@@H]1CCCNC1)C1(Oc2ccc(Cl)cc2)CCNCC1`, for which the “Percent Effect” value (30.3 µM, […]) was determined as 12.74%. Still for that read-out and setting: for `CO[C@H]1COC[C@@H]1NC(=O)C1(Oc2ccc(Cl)cc2)CCNCC1` the value was 9.396%; for `CCOc1ccc(OCc2nc3c(c(=O)[nH]2)CCNC3)cc1`, 15.57%. Regarding `O=C(NCCCNc1ccc(C(F)(F)F)cn1)c1ccc(F)cc1Br`, the “Percent Effect” value (30 µM) turned out to be 45.44%.

As to `COc1ccc(C(=O)NCCCNc2ccc(C(F)(F)F)cn2)cc1`, for the setting “30 µM”, the “Percent Effect” value came out at 37.73%.

Consider `COc1ccc(Br)c(C(=O)NCCNc2ccc(C(F)(F)F)cn2)c1`, for which, for the setting “30 µM, 30.03 µM”, the “Percent Effect” value was determined as 56.64%. In the case of `CCOC(=O)N1CCc2ccccc2C12CCNCC2.Cl`, the “Percent Effect” value (30.3 µM, […]) is reported as 0.5062%. Turning to `CNC(=O)COc1ccc(CNc2cncc(-n3cccn3)n2)cc1`, the “Percent Effect” value (30 µM) was 19.22%.

`COCc1ccc(CNc2cncc(-n3cccn3)n2)cc1`: under “30 µM”, the “Percent Effect” value was determined as 27.73%. `COC(=O)Nc1ccc(CNc2cncc(-n3cccn3)n2)cc1`: the “Percent Effect” value (30 µM) is on record as 52.92%. Regarding `CN1CC[C@H]2CN(C(=O)c3ccc4sc5c(c4c3)CCNC5=O)C[C@H]21`, under “30.3 µM, […]”, the “Percent Effect” value is given as 4.332%.
